SENP8 block-1: SENP8 (human) protease inhibition. Q96LD8. recombinant SENP8, Nedd8 substrate fluorescence. inhibition, % at 20 µM. actives 0.64% (n = 360,000); in the data active means inhibition mostly above about 40%, no sharp cut-off; inactive means mostly below about 27%
Target sequence (Q96LD8 whole entry, looked up): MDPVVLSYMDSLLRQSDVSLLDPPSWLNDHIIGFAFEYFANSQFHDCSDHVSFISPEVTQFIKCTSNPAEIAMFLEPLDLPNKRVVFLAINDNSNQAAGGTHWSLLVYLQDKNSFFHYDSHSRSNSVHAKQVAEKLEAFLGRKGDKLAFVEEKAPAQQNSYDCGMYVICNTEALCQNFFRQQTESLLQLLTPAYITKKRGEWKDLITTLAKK
SENP6 inh: inhibitors of human SENP6 protease. Q9GZR1. Recombinant SENP6 catalytic domain, aminoluciferin luminescence. inhibition, % at 10 µM. actives 1.8% (n = 330,000). AID 2599;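 active means inhibition above about 50% at the single tested dose, limit read from the data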;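 further: plate controls were DMSO wells with enzyme for no effect and DMSO wells lacking enzyme for full effect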
Target sequence (Q9GZR1 628-1112 limits assumed): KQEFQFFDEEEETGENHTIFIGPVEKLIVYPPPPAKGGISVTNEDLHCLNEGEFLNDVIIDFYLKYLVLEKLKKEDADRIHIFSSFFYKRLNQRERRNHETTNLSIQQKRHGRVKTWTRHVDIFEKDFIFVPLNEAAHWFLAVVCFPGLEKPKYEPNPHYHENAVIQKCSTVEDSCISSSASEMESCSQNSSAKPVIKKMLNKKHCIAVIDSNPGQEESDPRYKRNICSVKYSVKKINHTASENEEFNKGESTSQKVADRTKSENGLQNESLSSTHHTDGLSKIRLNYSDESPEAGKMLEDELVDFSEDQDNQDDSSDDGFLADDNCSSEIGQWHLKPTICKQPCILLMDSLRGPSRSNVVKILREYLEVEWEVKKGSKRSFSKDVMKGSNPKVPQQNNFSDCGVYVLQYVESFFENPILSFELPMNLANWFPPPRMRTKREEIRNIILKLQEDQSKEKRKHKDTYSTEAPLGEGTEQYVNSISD
Platelet DG rel: platelet dense granule release activity | human platelet-rich plasma, SFLLRN dense granule ATP release, luminescence | inhibition, %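 (compounds screened at 7.5 µM in platelet-rich plasma)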 | actives 0.22% (n = 300,000);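 active means mean replicate score, as percent of positive control, at or above 50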
SENP8 block-2: blocks the human protease SENP8. inhibition, % at 10 µM. actives 1.2% (n = 330,000). purified SENP8, Z-RLRGG-aminoluciferin cleavage, luminescence; in the data active means inhibition above about 50%
SENP7 block: SENP7 protease inhibition. Q9BQF6. recombinant SENP7, Z-RLRGG-aminoluciferin luminescence, 40 min. inhibition, % at 5 µM. actives 1.5% (n = 330,000);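 active means inhibition above about 50% at the single test dose, limit read from the data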;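 further: plate controls were DMSO with enzyme for no effect and no enzyme buffer wells for full effect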
HSP90 refold inh: HSP90 refolding inhibition in rabbit reticulocyte lysate | actives 0.91% (n = 290,000) | AID 1789 | luciferase refolding luminescence, 3 h | inhibition, % at 5.6 µM;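 active means inhibition above the screen-wide mean plus 3 SD, computed separately per campaign, cut at about 16% in these data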;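 further: 0% = DMSO wells and 100% = 60 µM geldanamycin wells; inhibitors lower the luminescence because luciferase stays unfolded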
SENP8 confirm: human SENP8 inhibition, confirmed | shares compounds with SENP7 block | Recombinant SENP8, Z-RLRGG-aminoluciferin luminescence, 60 min | inhibition, % at 12.5 µM | actives 40% (n = 6,200);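 active means mean inhibition across replicates above about 50%, limit read from the data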
SENP6 conf: confirmation of human SENP6 protease inhibitors | shares compounds with SENP7 block | recombinant SENP6, Z-RLRGG-aminoluciferin luminescence | inhibition, % at 12.5 µM | actives 58% (n = 6,200) | AID 488915
SENP7 conf: human SENP7 inhibition, confirmed; inhibition, % at 12.5 µM; recombinant SENP7, Z-RLRGG-aminoluciferin luminescence, 40 min; actives 69% (n = 6,200); shares compounds with SENP7 block
Casp3 SENP sel: selectivity test for SENP inhibitors: human caspase-3 inhibition | AID 488918 | purified caspase-3, Z-DEVD-aminoluciferin luminescence, 60 min | inhibition, % at 12.5 µM | actives 60% (n = 6,200) | shares compounds with SENP7 block;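 active means mean inhibition above about 50%, limit read from the data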;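 further: plate controls were enzyme with DMSO for no effect and wells without caspase-3 for full effect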
Luc interf: interferes with luciferase luminescence in SENP counter-screen; actives 39% (n = 6,200); inhibition, % at 12.5 µM; shares compounds with SENP7 block; Pre-incubated SENP8/Z-RLRGG-aminoluciferin, luciferase luminescence interference;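 active means mean inhibition above about 50% when retested at one dose, limit read from the data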;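 further: plate controls were DMSO wells with completed reaction for no effect and substrate without enzyme for full effect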
* marks the source's active call; other numbers are inactive results; i = inactive; . = no result shown. Hits are enriched below; roughly 2.8% of the tested compounds scored in any of these assays.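 How the source made its calls, unless noted: active means mean inhibition above about 50% in the one-dose retest (limit read from the data); inactive means the rest.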

SMILES | SENP8 block-1 | SENP6 inh | Platelet DG rel | SENP8 block-2 | SENP7 block | HSP90 refold inh | SENP8 confirm | SENP6 conf | SENP7 conf | Casp3 SENP sel | Luc interf
CC(=O)Nc1cccc(-c2nnc(SCC(=O)n3c4c(c5ccccc53)CCCC4)n2C)c1 | 7 | 8 | -3 | 6 | 2 | 4 | . | . | . | . | .
Cc1ccc(/C=N/c2sc3c(c2C#N)CCC3)o1 | 16 | 93* | 10 | 90* | 91* | 2 | 5 | 84* | 94* | 36 | 52*
Cc1cc(F)ccc1C(O)c1ncc(-c2ccccc2Cl)[nH]1 (stereo not given) | 11 | . | . | . | . | . | . | . | . | . | .
Cc1ccc(C(=O)N2CCCC2)cc1S(=O)(=O)Nc1cccc(C)c1C | 12 | -8 | -2 | 1 | -2 | 3 | . | . | . | . | .
COc1c(/C=N/NC(N)=S)c(C)nn1-c1ccccc1 | 0 | -1 | 1 | 70* | 9 | 5 | -20 | -14 | -8 | -7 | -8
Cn1c(CNc2ccc(F)cc2)nc2ccccc21 | 20 | 80* | 5 | 58* | 78* | -4 | 72* | 72* | 92* | 87* | 75*
Cc1ccc(NC(=O)NC(=O)CSc2nnc(-c3ccc(Cl)cc3Cl)n2N)c(C)c1 | 19 | 63* | 12 | 40 | 59* | 0 | 56* | 56* | 83* | 32 | 72*
CCOC(=O)/C(=N\Nc1ncnc2ccccc12)c1ccc(C)cc1 | 30 | 61* | -5 | 62* | 25 | 15 | -24 | 56* | 78* | 6 | 20
CC1=NN(c2nc3ccccc3[nH]2)C(=O)/C1=C/N(C)C | 15 | 88* | . | 92* | 96* | 8 | 88* | 84* | 98* | 97* | 91*
CC1(C)Cc2c(sc(NC(=O)c3ccccc3)c2C(=O)O)CO1 | -49 | -16 | 1 | 64* | 44 | 9 | 77* | 69* | 86* | 82* | 59*
COc1ccc(C(=O)Nc2ccc3nc(C)sc3c2)cc1OC | 0 | -7 | 10 | 42 | 73* | -2 | 57* | 57* | 87* | 80* | 71*
CC1(C(=O)Nc2nnc(C(C)(C)C)s2)Cc2ccccc2C(=O)O1 (stereo not given) | 12 | -14 | 2 | 1 | 101* | 0 | -1 | -2 | -3 | -2 | 0
COc1ccc(C(=O)CNc2ccccc2Br)cc1 | 21 | 58* | -1 | 47 | 9 | 8 | 19 | 64* | 61* | 36 | 6
COc1cc2c(C#N)c(N3CCOCC3)nc(N)c2c(N)n1 | -399 | 5 | -6 | -1 | 21 | 4 | . | . | . | . | .
CCN(CC)c1nc(N)c2c(N)nc(OC)cc2c1C#N | -487 | 76* | -3 | 51* | 41 | . | 7 | 12 | 9 | -3 | 8
CC(=Nc1ccccc1O)c1sc2ccccc2c1O | -34 | 33 | 5 | -3 | 14 | 3 | . | . | . | . | .
Nc1ncnc2c1ncn2[C@@H]1O[C@H](C(=O)N[C@H](CO)Cc2ccc(O)cc2)[C@@H](O)[C@H]1O | 22 | . | . | . | . | . | . | . | . | . | .
C=CCn1c(SCC(=O)Nc2cc(C)on2)nnc1C1COc2ccccc2O1 (stereo not given) | -6 | -16 | -4 | -10 | -13 | 3 | . | . | . | . | .
O=C(Nc1ccc(Cl)c(Cl)c1)Nc1ccccc1O | 5 | -3 | 4 | 98* | 97* | -1 | 98* | 100* | 104* | 90* | 98*
CSc1ccc(/C=C2\CCn3c2nc2cc(C(=O)O)ccc2c3=O)cc1 | -279 | 8 | 19 | 1 | 6 | 7 | . | . | . | . | .
Cc1occc1C(=O)Nc1ccc2c(c1)OCO2 | 22 | 84* | 25 | 54* | 80* | 2 | 64* | 63* | 89* | 90* | 74*
CSc1nc2ccc(NC(=O)c3ccc(=O)[nH]c3)cc2s1 | -4 | 6 | -5 | -8 | 6 | 2 | . | . | . | . | .
Cc1cc(F)ccc1C(O)c1ncc(-c2ccccc2F)[nH]1 (stereo not given) | 15 | . | . | . | . | . | . | . | . | . | .
CN(C(=O)COc1ccc2ccc(=O)oc2c1)C1CCS(=O)(=O)C1 (stereo not given) | -291 | 12 | -1 | 2 | 92* | 2 | 6 | 7 | 10 | 7 | 0
Cc1ccc([N+](=O)[O-])cc1/C=N/Nc1nnnn1-c1ccccc1 | 0 | -17 | -4 | -5 | 11 | 3 | . | . | . | . | .
SMILES | SENP8 block-1 | SENP6 inh | Platelet DG rel | SENP8 block-2 | SENP7 block | HSP90 refold inh | SENP8 confirm | SENP6 conf | SENP7 conf | Casp3 SENP sel | Luc interf
O=C(O)CCn1c(SCCOc2ccccc2F)nc2ccccc21 | 7 | -3 | -3 | -7 | 3 | -2 | . | . | . | . | .
Cc1cccc(C#Cc2ccccc2)n1 | 5 | 91* | . | 84* | 90* | . | -8 | 73* | 96* | 82* | 8
Cc1cccc(C(=O)N/C(=C\c2ccco2)C(=O)N2CCCC2)c1 | -4 | -9 | 1 | -5 | 11 | -1 | . | . | . | . | .
O=C(/C=C\c1ccco1)Nc1cc([N+](=O)[O-])ccc1F | 18 | -12 | 8 | -12 | -2 | -1 | . | . | . | . | .
Cc1occc1C(=O)N/N=C/C1=C(N2CCOCC2)C(=C/c2ccc(Cl)cc2Cl)/CC1 | -56 | . | . | . | . | . | . | . | . | . | .
C/C(=N/Nc1ccc(C(=O)O)cc1)c1ccc2c(c1)Nc1ccccc1S2 | -492 | . | . | . | . | . | . | . | . | . | .
C/C(=N/OC(=O)c1c(F)cccc1F)c1nccs1 | 17 | 83* | -1 | 46 | 80* | 2 | 74* | 75* | 97* | 65* | 82*
CC(=O)Nc1ccc(NC(=O)CSc2nnc(NC(=O)c3ccc(Br)o3)s2)cc1 | -86 | 87* | 8 | 70* | 48 | 5 | 17 | 14 | 14 | 49 | 2
COc1ccccc1NC(=O)Nc1ccc(-n2ccc(C(F)(F)F)n2)cc1 | 14 | 80* | 1 | 73* | 82* | -4 | 76* | 82* | 93* | 44 | 69*
Cc1nc2sc(-c3ccccc3)cc2c(=O)n1-n1cccc1 | -12 | 62* | -4 | 34 | 43 | -1 | 7 | 17 | 43 | 32 | 2
COc1cc(NC(C)CCCNC(C)C)c2ncccc2c1OC (stereo not given) | 9 | . | . | . | . | . | . | . | . | . | .
COc1ccc(C2=NN(C(C#N)c3ccc(OC)c(OC)c3)C(c3ccccc3)C2)cc1 (stereo not given) | -2 | 75* | 1 | 29 | 65* | -3 | 6 | 3 | 23 | 24 | 21
CCc1cccc(NC(=O)C2CCCN2C(=O)Nc2ccc(C)cc2)c1 (stereo not given) | 9 | -23 | 11 | 1 | -1 | 0 | . | . | . | . | .
Nc1cccc2c1C(=O)N(c1ccccc1)C2=O | -429 | -4 | 7 | 1 | 1 | . | . | . | . | . | .
